# SMN2 splice enh – increases expression of the SMN2 splice variant | HEK293 SMN2-luciferase splicing reporter, luminescence, 30-36 h | Potency, µM (titrated, usually from 46.1 µM), for inactives: at the highest dose activity change, positive = activation, usual class: activators | actives 2.8% (n = 210,000); also: % of control where 0% means no effect; nearly all actives have a fitted effect of over 55% in size
#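 qHTS luciferase splicing reporter: luminescence rises when SMN2 exon 7 is included in transfected HEK293 cells. Compound exposure lasted 30-36 h at 37C, with 4.5 mM final sodium butyrate as control, followed by a ONE-Glo read.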
# NPC1 prom act – activates the NPC1 promoter. actives 2.4% (n = 320,000). AID 485313. Huh7 NPC1 promoter luciferase reporter, 24 h. Potency, µM (doses to about 9.22 µM), for the others: top-dose activation, most hits filed as activators; also: % of control where 0% means no effect; nearly all actives have a fitted effect of over 60% in size
#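 Quantitative HTS used a cell-based reporter: Huh7 cells stably bearing the NPC1 promoter upstream of luciferase were treated with compounds for 24 h, and promoter activation was read as luminescence.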
# Rab9 prom act – Rab9 promoter activation. Huh7 Rab9 promoter-luciferase reporter, luminescence, 24 h. Potency, µM (doses to about 9.22 µM), for the others: at the highest dose activation, negative = inhibition, actives largely listed as activators. AID 485297. actives 2.8% (n = 320,000); also: % of control where 0% means no effect; nearly all actives have a fitted effect of over 60% in size
#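 Luminescence read-out: Huh7 cells stably expressing Rab9-luciferase, treated 24 h with compound at 37 °C, then lysed with luciferase reagent for 10 min at ambient before reading.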
# ELG1 genotox – inducers of genotoxicity in HEK293T ELG1-luciferase cells. actives 1.3% (n = 330,000). Potency, µM (highest dose often 46 µM), for the others: top-dose activity change, positive = activation, usual class: activators. HEK293T ELG1-luciferase reporter, luminescence, 16 h. AID 504466; also: % of control where 0% means no effect; nearly all actives have a fitted effect of over 60% in size
#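 ELG1-luciferase HEK293T cells, 2,000/well; compound pinned in; 16 hr, 37 °C, 5% CO2; ONE-Glo, 30 min RT; luminescence on CCD imager.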
# FLuc counter – firefly luciferase modulation, counter-screen for miR-21 project | Potency, µM (top dose mostly 57.5 µM), inactives show top-dose activity change, negative = inhibition, actives largely listed as inhibitors | actives 6.9% (n = 360,000) | P08659 | purified FLuc, Km substrates, luminescence inhibition;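 also: plate controls were vehicle for no effect and reference inhibitor for full effect; nearly all actives have a fitted effect of over 55% in size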
# Target sequence (P08659 whole entry, looked up): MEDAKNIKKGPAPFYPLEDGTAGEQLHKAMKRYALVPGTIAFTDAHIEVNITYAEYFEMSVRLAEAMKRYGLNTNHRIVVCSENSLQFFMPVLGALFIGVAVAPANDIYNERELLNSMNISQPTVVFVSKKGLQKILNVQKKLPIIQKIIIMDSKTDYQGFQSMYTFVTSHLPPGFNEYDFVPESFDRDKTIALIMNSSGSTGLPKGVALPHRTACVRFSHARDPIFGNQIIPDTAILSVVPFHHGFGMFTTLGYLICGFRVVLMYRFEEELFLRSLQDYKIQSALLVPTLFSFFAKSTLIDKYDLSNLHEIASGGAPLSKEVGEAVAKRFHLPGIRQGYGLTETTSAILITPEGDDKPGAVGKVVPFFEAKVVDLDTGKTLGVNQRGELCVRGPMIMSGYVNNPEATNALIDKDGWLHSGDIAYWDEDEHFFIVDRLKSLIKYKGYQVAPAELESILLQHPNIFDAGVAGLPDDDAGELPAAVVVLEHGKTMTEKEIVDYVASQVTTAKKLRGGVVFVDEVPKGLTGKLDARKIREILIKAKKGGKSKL
#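 Purified P. pyralis luciferase (10nM final) with 10uM D-luciferin and 10uM ATP (Km levels) in 50mM Tris acetate pH 7.5, 10mM Mg acetate, 0.01% Tween-20, 0.05% BSA; qHTS 6-point titration, ~60 µM downward; luminescence read.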
# Luc counter – blocks Kinase-Glo luciferase, a counter-screen artifact | AID 1379 | Kinase-Glo luciferase, ATP luminescence, 8 min | actives 0.28% (n = 200,000) | Potency, µM (series often up to 38.3 µM), for inactives: at the highest dose activity change, negative = inhibition, usual class: inhibitors; also: % is scaled to controls: 0 for no effect and ±100 for the full control effect; nearly all actives have a fitted effect of over 60% in size
#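 Inhibition of Kinase-Glo luciferase light generation was assessed at 10 uM ATP in pH 7.2 imidazole buffer, with luminescence measured after eight minutes at ambient temperature.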
# The depositor's hits bear a star; ? = inconclusive; nt = no result shown; [ ] = dose if it differs, or a comment. A selection: hits, their analogues and other compounds. The true share with any hit is near 7.4%. Calls follow the shape of the dose curve; as a rule, active = well fitted curve in the direction sought with a large enough effect; inconclusive = small, poorly fitted or top-dose-only effect, or another doubt; inactive = no such curve, though single readings can be large; an effect the other way counts as inactive or inconclusive. Potency is read from the fitted curve at half-maximal effect.
SMILES,SMN2 splice enh,NPC1 prom act,Rab9 prom act,ELG1 genotox,FLuc counter,Luc counter
COc1ccc2c(c1)CCc1c(C(=O)NCc3cccnc3)noc1-2,-1%,26%,15%,21µM*,?,0%
CC1=C(C(=O)OC2CCCCCC2)C(c2cccc(Cl)c2)CC(=O)N1 (stereo unspecified),-2%,nt,nt,nt,-7%,nt
COc1ccc(-n2cc(CNCCc3nc(C)cc(C)n3)c(-c3ccccc3Cl)n2)cc1,-78%,-10%,12%,-4%,?,-4%
Clc1ccc(-c2csc(-c3cccnc3)n2)s1,nt,22%,24%,11%,13µM*,nt
O=C(c1ccc2c(c1)N(Cc1ccc(Cl)cc1)C(=O)c1ccccc1S2=O)N1CCN(c2ccccc2F)CC1 (stereo unspecified),-8%,nt,nt,nt,-2%,nt
COc1ccc2nc(N(Cc3ccccc3)C(=O)CCNC(C)=O)sc2c1,nt,?,?,?,19µM*,nt
CC(C)(C)C1CCc2c(C(=O)N/N=C/c3cccs3)csc2C1 (stereo unspecified),14µM*,?,?,9%,5.4µM*,5%
CN(C(=O)COC(=O)c1sc2ccccc2c1Cl)C1CCCCC1,-7%,0%,-4%,-1%,?,3%
Cc1ccc(Nc2nnc(-c3ccccc3N)o2)cc1C,nt,3.5µM*,3.5µM*,?,2.7µM*,nt
CCC(C)NC(=O)c1sc2nc(C)c(C(=O)Nc3ccc(C)cc3C)c(-c3ccc(NC(C)=O)cc3)c2c1N (stereo unspecified),-12%,nt,nt,nt,-9%,nt
C/C(=N\Nc1ccccc1C(=O)O)c1ccncc1,nt,2.2µM*,3.2µM*,3.3µM*,11µM*,nt
O=C(/C=C/c1ccccc1[N+](=O)[O-])Nc1cccc(S(=O)(=O)NC2=NCCCCC2)c1,nt,nt,nt,0%,nt,nt
O=C(NCCNC(=O)c1ccccc1Br)c1ccccc1Br,nt,-7%,1%,-4%,1%,nt
O=C(/C=C/c1cccs1)c1ccc([N+](=O)[O-])cc1,nt,0%,9%,2%,4.3µM*,nt
CCOC(=O)CCSc1nc(C)c2cc(C)ccc2n1,-6%,16%,22%,18µM*,9.5µM*,-2%
COc1cccc(NC(=O)c2csc3c2CCCC3)c1,14µM*,?,?,?,9.5µM*,-12%
Cc1nnc(NC(=O)c2ccc3ccccc3n2)s1,nt,?,3.5µM*,?,24µM*,nt
CCCCSc1ncc(C(=O)OCC)c(N)n1,5µM*,?,3.2µM*,?,3.8µM*,-2%
CCCCS/C(N)=N/N=C/c1cc(C)ccc1O,15%,18%,5%,?,17µM*,-4%
O=C(Nc1cccc(-c2nc3cccnc3s2)c1)c1ccc(Cl)nc1,nt,15%,3%,-6%,-16%,nt
COC(=O)Cc1ccc(NC(=O)c2ccccc2Br)cc1,5%,12%,2%,10%,17µM*,-3%
O=C(Nc1cccc(Cl)c1)Nc1csc([N+](=O)[O-])c1,nt,-6%,-14%,-8%,19µM*,nt
COC(=O)c1ccc(NC(=O)c2ccc3nc(C)sc3c2)cc1,nt,0.79µM*,0.71µM*,?,-12%,nt
O=C(Nc1ccc2c(c1)OCO2)N1CCCC1,?,13%,17%,9%,-18%,-2%
NC(=S)n1[nH]c(-c2ccc([N+](=O)[O-])cc2)c(N=Nc2cccc([N+](=O)[O-])c2)c1=O,-71%,0%,-17%,-15%,?,3%
SMILES,SMN2 splice enh,NPC1 prom act,Rab9 prom act,ELG1 genotox,FLuc counter,Luc counter
C#CCSc1ncc(-c2ccccc2)cn1,3%,19%,?,12%,?,-4%
O=C(c1ccccc1)c1ccc(COC(=O)c2cnccn2)cc1,4%,0%,-1%,6%,24µM*,-4%
Cn1cccc1C(=O)N1CCC2(CC1)CCN(C(c1ccccc1)c1ccccc1)CC2,-35%,nt,nt,nt,nt,2%
Cn1ccnc1SCC(=O)c1c[nH]c2ccccc12,18µM*,4µM*,3.5µM*,10µM*,19µM*,-23%
CCOC(=O)c1cnc2c(-c3ccccc3)cnn2c1C,11µM*,2.5µM*,1.6µM*,8.2µM*,1.9µM*,0%
Cc1cc(C)c(NC(=O)CSc2ncc(S(=O)(=O)c3ccc(C(C)(C)C)cc3)c(=O)[nH]2)c(C)c1,-13%,nt,nt,nt,11µM*,nt
COc1ccc(NC(=O)NC2CCCCCCC2)c(OC)c1,nt,1%,17%,13%,?,nt
O=C(Nc1ccc(NC(=O)c2ccco2)c(Cl)c1)c1ccccc1,nt,25%,?,?,?,-19%
CC(C)(C)NC(=O)c1cccc(NC(=O)c2ccc3c(c2)C(=O)N(C(C)(C)C)C3=O)c1,nt,0%,-4%,0%,11µM*,nt
CN(C)c1ccc(/C=N/NC(=O)c2nonc2N)cc1[N+](=O)[O-],nt,1%,1%,0%,12µM*,-15%
CC(/C=N/NC(=O)c1nnn(-c2nonc2N)c1C)=C\c1ccccc1,nt,28%,26%,?,?,nt
Cc1ccc(C2CC(=O)Oc3cc(C)c(Cl)cc32)cc1 (stereo unspecified),nt,nt,nt,nt,nt,-1%[39.9 µM]
Nc1c(C(=O)C2CC2)sc2nc3c(cc12)CCC3,nt,2.5µM*,?,?,8.5µM*,-3%
O=C(Nc1ccc(N2CCOCC2)c(Cl)c1)c1ncn[nH]1,17%,23%,9%,2%,21µM*,-2%
CC1CCc2c(sc(/N=C/c3cccnc3)c2C(N)=O)C1 (stereo unspecified),nt,8%,2%,17%,24µM*,nt
Cc1ccn2c(NC3CCCCC3)c(-c3cccc(SC4CCCCC4)c3)nc2c1,nt,nt,nt,-3%,nt,nt
Cc1ccc(N(C(=O)Cn2nnc(-c3ccc(C)o3)n2)C(C(=O)NC2CCCC2)c2ccco2)cc1 (stereo unspecified),28µM*,2%,-6%,4%,0%,-6%
c1ccc(CSc2nnc(-c3ccco3)o2)cc1,nt,?,?,?,17µM*,nt
O=C(NC1CCCCC1)c1cc(-c2cccs2)on1,nt,3.2µM*,2µM*,?,?,nt

# Screening data (PubChem)
